High-throughput results from PubChem BioAssay.
The full list was thinned out, with hits kept by preference.
TbREL1 inh = TbREL1 RNA ligase inhibitors, primary screen, biochemical, FRET fluorescence. RNA-editing ligase 1, mitochondrial (Trypanosoma brucei brucei), P86926. TbREL1 RNA ligation. inhibition, % at 9.66 µM. actives 0.49% (n = 89,000);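 active = inhibition above the mean inhibition across all screened compounds plus 3 SD, cut at about 11% in these data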
Target sequence (P86926 whole entry, looked up): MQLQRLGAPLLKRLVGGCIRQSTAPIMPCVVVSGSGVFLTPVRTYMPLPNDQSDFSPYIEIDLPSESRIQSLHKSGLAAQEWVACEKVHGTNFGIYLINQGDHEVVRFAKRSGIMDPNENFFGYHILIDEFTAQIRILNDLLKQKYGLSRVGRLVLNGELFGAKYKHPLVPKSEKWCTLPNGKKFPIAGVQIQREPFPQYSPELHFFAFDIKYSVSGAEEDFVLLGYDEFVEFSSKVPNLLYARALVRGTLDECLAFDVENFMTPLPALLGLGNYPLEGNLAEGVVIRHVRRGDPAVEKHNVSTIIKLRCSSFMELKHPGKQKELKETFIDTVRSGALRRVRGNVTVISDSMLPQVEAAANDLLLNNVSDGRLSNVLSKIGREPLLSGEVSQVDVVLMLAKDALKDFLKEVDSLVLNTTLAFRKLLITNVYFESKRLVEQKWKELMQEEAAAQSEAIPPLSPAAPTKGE
TbREL1 confirm = TbREL1 RNA ligase inhibitors, confirmation, biochemical, FRET fluorescence, triplicate; shares compounds with TbREL1 inh; TbREL1 RNA ligation; inhibition, % at 9.66 µM; actives 37% (n = 390);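 active = mean inhibition across replicates above a set limit taken from the earlier primary screen, cut at about 11% in these data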
Numbers stand for hits; – = inactive.

SMILES	TbREL1 inh	others
CCC(C)[C@H]1CN=C(N)N1CCc1cccc2ccccc12 (some centres not stated)	12	TbREL1 confirm=–
O=C(CSc1nnc(-c2ccco2)n1-c1ccc(Cl)cc1)Nc1cccc2ccccc12	–
NS(=O)(=O)c1ccc(NC(=O)CCC(=O)N2CCOCC2)cc1	15	TbREL1 confirm=–
O=C(CN(CCc1ccccc1)S(=O)(=O)c1ccc(Cl)s1)N1CCOCC1	–
COc1cccc(C(=O)Nc2ccccc2F)c1	–
COC(=O)C1=C(C)N(Cc2ccccc2)C(=NCc2ccc3c(c2)OCO3)N[C@H]1c1ccccc1	–
COc1cccc(C(=O)N2CCn3c2nc2ccccc23)c1	12	TbREL1 confirm=–
O=C(NCc1ccccc1CN1CCCC1)C1CCN(C(=O)c2ccc(Cl)cc2)CC1	–
O=C(O)c1ccc(S(=O)(=O)c2ccc3c(c2)C(=O)N(NC(=O)c2ccc(O)cc2)C3=O)cc1	12.0	TbREL1 confirm=–
Fc1ccc(-c2csc(N3CCOCC3)n2)cc1	–
CSc1ccccc1NC(=O)CN(C)CC(=O)Nc1ccccc1F	11.5	TbREL1 confirm=–
C#CCOCCOCCOCCNc1nc(N2CCN(C(=O)[C@H](CCC(=O)O)n3cc(C(N)Cc4ccc(O)cc4)nn3)CC2)nc(N2CCN(C(=O)[C@H](CCC(=O)O)n3cc(C(N)Cc4ccc(O)cc4)nn3)CC2)n1 (some centres not stated)	–
S=c1[nH]nc(-c2cc(-c3ccccc3)n[nH]2)n1N=Cc1cccc(Oc2ccccc2)c1	–
OC(c1ccccc1)(c1ccccc1)C1CCN(CCCOc2ccc(Cl)cc2)CC1	–
CN1CCC(N[C@@H](Cc2ccccc2)C(=O)NCC(c2ccccc2)c2ccccc2)(C(=O)NC2CCCCC2)CC1	13	TbREL1 confirm=14
Cc1ccc(-c2nnc(SCC(=O)Nc3ccc4c(c3)OCCO4)n2-c2ccc(C)cc2)cc1	–
COC(=O)[C@]12C[C@H](CC(=O)N3CCN(C(=O)C4CC4)CC3)C(=O)N(Cc3cccc4ccccc34)C1=C[C@H](COCc1ccccc1)O[C@@H]2C	–
Cc1c(C(=O)NCc2ccc(F)cc2)sc(=O)n1Cc1ccc(C(=O)c2ccccc2)cc1	–
C[C@H]1[C@@H](OC(=O)NCc2ccc(Cl)cc2)CC[C@@]23CCCN2C(=O)CCC[C@@H]13	–
CCC(C#Cc1ccccc1)N(C)C(N)=NC(=O)/C=C/c1ccccc1 (configuration not stated)	–
O=C(COC(=O)C1CCC1)Nc1ccc(OC(F)F)cc1	–
COc1cccc(C(=O)NCCS(=O)(=O)NC(C)CCc2ccccc2)c1 (configuration not stated)	14	TbREL1 confirm=11
Cc1[nH]c2ccccc2c1CC(=O)Nc1ccc(N(C)c2cccnc2)c(-c2cccc(Cl)c2)c1	–
Cc1ccc(-c2nn(-c3ccccc3)cc2/C=C/C(=O)O)o1	11.1	TbREL1 confirm=–
CCOC(=O)Cc1c(C)nc2cc(-c3ccc(C(C)(C)C)cc3)[nH]n2c1=O	–
SMILES	TbREL1 inh	others
COc1ccc(-c2nnc(SCC(=O)N/N=C(\C)c3ccc(-c4ccccc4)cc3)n2-c2ccc(C)cc2)cc1	–
COc1cc2c(cc1NC(=O)CSc1nnc(COc3ccccc3)n1Cc1ccco1)oc1ccccc12	–
CC(C)[C@H](NS(=O)(=O)c1ccc(F)cc1F)C(=O)N1CCC[C@H]1C(=O)NCCc1ccccc1Cl	–
CN(CC(=O)Nc1cccc(F)c1)CC(=O)Nc1cccc2ccccc12	–
O=c1c(-c2ccc(O)cc2)coc2cc(OC3OC(CO)C(O)C(O)C3O)cc(O)c12 (configuration not stated)	–
CCOC(=O)c1ccc(CC(=O)c2ccc(O)c(O)c2O)o1	35.0	TbREL1 confirm=84.1
CC(C)CC(=O)NN1CCCCC1	–
COc1cc(NC(=O)c2ccccc2)c(C)cc1NC(=O)CSc1nnc(-c2cnccn2)n1-c1ccc(C)cc1	–
COC(=O)[C@]12C[C@H](CC(=O)N3CCCC3)C(=O)N(Cc3ccco3)C1=C[C@H](C1CCCC1)O[C@@H]2C	–
O=C(NCCc1nnc2ccc(NCc3ccc(Cl)cc3)nn12)c1ccccc1	–
O=C(CCN1CCCCCC1)Nc1cccc(Cl)c1	–
CC(=O)c1ccc2c(c1)C1C=CCC1C(c1ccc(S(=O)(=O)N3CCOCC3)cc1)N2 (configuration not stated)	–
Nc1ccccc1SCc1cn2cccnc2n1	–
CCOC(=O)N[C@H](C(=O)N1CCC[C@H]1C(=O)NC1CCCC1)C1CCCCC1	–
O=C(C[n+]1cc2ccccc2c2ccccc21)c1ccccc1	13.1	TbREL1 confirm=–
CCOc1cc(/C=N/Nc2nncc(-c3ccccc3)n2)ccc1O	–
O=C(C1CCN(c2cncnc2)CC1)N1CCOCC1	–
COC(=O)[C@@]12CCCCC3=C1N(CCC3)C(=O)[C@H]2CC(=O)NCC12CC3CC(CC(C3)C1)C2	–
CCCCN1CCN(C2=NC(=O)N(c3ccc(Br)cc3)C(=O)C2)CC1	–
c1ccc(-c2ccccc2OCCOCCN2CCCCC2)cc1	–
O=C(N[C@@H](Cc1cccnc1)C(=O)N1CCC[C@H]1C(=O)NCCc1ccccc1Cl)c1ccccc1	–
C#CCNC(=O)C[C@H]1C[C@@]2(C(=O)OC)C(=C[C@H](C(C)C)O[C@@H]2C2CC2)N(CCCCCCCC)C1=O	–
CSc1ccccc1NC(=O)CCc1ccccc1	–
COC(=O)[C@]12C[C@H](CC(=O)NCc3cccs3)C(=O)N(Cc3cccc4ccccc34)C1=C[C@H](C1CCCC1)O[C@@H]2C	–
COC(=O)[C@@]12CCCCC3=C1N(CCC3)C(=O)[C@H]2CC(=O)NCCC(C)C	–
SMILES	TbREL1 inh	others
O=C(NCC(c1ccccc1)c1ccccc1)[C@H](Cc1ccccc1)NC1(C(=O)NC2CCCCC2)CCC1	–
C[C@H](O)[C@@H]1C(=O)N2CCc3c([nH]c4ccccc34)[C@@H]2C[C@@H]1N(C)S(=O)(=O)c1ccccc1	–
Cc1cc(NS(=O)(=O)c2ccc(NC(=O)CSc3nnc(-c4ccncc4)n3-c3ccccc3)cc2)nc(C)n1	–
CC(=O)C1=C(C)N(Cc2ccc(Br)cc2)C(=S)NC1c1ccc(F)cc1 (configuration not stated)	–
CN=c1scc(C)n1/N=C/c1ccc(O)c(O)c1O	28	TbREL1 confirm=38
Cc1n[nH]c(C)c1NC(=O)CN1CCN(S(=O)(=O)c2ccc(C(F)(F)F)cc2)CC1	11.3	TbREL1 confirm=–
COc1ccc(C2=CC(=O)C[C@H](COCc3ccccc3)N(C(=O)OC(C)(C)C)O2)cc1	–
